Experimental data from PubChem BioAssay.
Results with a measured potency or affinity are listed apart. Records with an inconclusive call do not appear. Active and inactive are the calls of the source. How the calls were made is not given here.

Experiment: non-specific cell cytotoxicity, dose response, cytotoxicity control for PAX8 inhibitor project, plate reader, dry powder samples (AID 743021)
Details: cell line, non-specific cytotoxicity counter-screen; series mostly up to 35 µM

SMILES | outcome
C[C@H]1CN([C@@H](C)CO)C(=O)CCCn2nncc2CO[C@@H]1CN(C)C(=O)Nc1ccc(-c2cccs2)cc1 | inactive
Cc1ccc(S(=O)(=O)Nc2cccc3c2O[C@@H](CN(C)C(=O)Nc2ccc(C(F)(F)F)cc2)[C@@H](C)CN([C@H](C)CO)C3=O)cc1 | inactive
COc1ccc(CN2[C@H](CO)[C@H]3c4ccccc4NC[C@H]32)cc1 | inactive
CCCN1[C@H](C(=O)N2CCOCC2)[C@@H](CO)[C@@H]2Cn3c(ccc(/C=C/c4ccccc4)c3=O)[C@@H]21 | inactive
O=C(C[C@@H]1C[C@H]2c3cc(NC(=O)C4CCOCC4)ccc3O[C@H]2[C@H](CO)O1)NCc1ccc(Oc2ccccc2)cc1 | inactive
C[C@@H]1CN([C@H](C)CO)C(=O)c2cc(NC(=O)c3ccncc3)ccc2O[C@@H](C)CCCCO[C@H]1CN(C)Cc1ccc(C(F)(F)F)cc1 | inactive
Cc1cccc(-c2ccc([C@H]3[C@@H](CO)N4CCCCN(S(=O)(=O)c5cccc(C)c5)C[C@@H]34)cc2)c1 | inactive
C[C@@H]1CN([C@H](C)CO)C(=O)c2cc(NS(=O)(=O)c3ccc(F)cc3)ccc2O[C@@H]1CN(C)Cc1ccc(C(F)(F)F)cc1 | inactive
C[C@@H]1CN([C@H](C)CO)C(=O)c2c(c3ccccc3n2C)-c2ccccc2CO[C@@H]1CN(C)S(=O)(=O)c1ccc(C(F)(F)F)cc1 | inactive
C[C@@H]1CCCCO[C@@H](CN(C)S(=O)(=O)c2ccc(Cl)cc2)[C@H](C)CN([C@@H](C)CO)C(=O)c2cc(NS(=O)(=O)c3ccc(Cl)cc3)ccc2O1 | inactive
C[C@H](CO)N1C[C@H](C)[C@H](CN(C)S(=O)(=O)c2cccs2)OCCCC[C@H](C)Oc2ccc(NC(=O)NC3CCCCC3)cc2C1=O | inactive
Cc1ccc(S(=O)(=O)Nc2ccc3c(c2)C(=O)N([C@@H](C)CO)C[C@H](C)[C@@H](CN(C)Cc2ccc(Cl)c(Cl)c2)OCCCC[C@@H](C)O3)cc1 | inactive
C[C@@H]1CCCCO[C@@H](CN(C)Cc2ccc(Cl)c(Cl)c2)[C@H](C)CN([C@H](C)CO)C(=O)c2cc(NS(=O)(=O)c3ccc(F)cc3)ccc2O1 | inactive

Experiment: IGROV1 ovarian cancer cell cytotoxicity, dose response, PAX8 inhibitor project, plate reader, dry powder samples (AID 743043);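 further: more negative means fewer viable cells or more cytotoxicity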
Details: series mostly up to 35 µM

SMILES | outcome
C[C@@H]1CN([C@@H](C)CO)C(=O)Cc2cc(N(C)C)ccc2O[C@H]1CN(C)Cc1ccc(Oc2ccccc2)cc1 | inactive
C[C@H](CO)N1C[C@H](C)[C@H](CN(C)Cc2ccc3c(c2)OCO3)Oc2ccc(NC(=O)Nc3cccc4ccccc34)cc2C1=O | inactive
COc1ccccc1C#Cc1ccc2c(c1)O[C@H](CN(C)Cc1cccnc1)[C@H](C)CN([C@H](C)CO)S2(=O)=O | inactive
C[C@@H]1CCCCO[C@H](CN(C)Cc2ccc(C(F)(F)F)cc2)[C@H](C)CN([C@H](C)CO)C(=O)c2cc(NS(=O)(=O)c3ccc(F)cc3)ccc2O1 | inactive
CN1c2ccc(-c3ccc(C#N)cc3)cc2[C@@H]2[C@@H](CCN2C(=O)NC2CCCCC2)[C@@H]1CO | inactive
Cc1ccc(S(=O)(=O)Nc2ccc3c(c2)C(=O)N([C@@H](C)CO)C[C@H](C)[C@H](CN(C)Cc2ccc(C(F)(F)F)cc2)OCCCC[C@@H](C)O3)cc1 | inactive
Cc1ccc(S(=O)(=O)N(C)C[C@H]2Oc3ccc(NC(=O)Nc4ccc(C(F)(F)F)cc4)cc3CC(=O)N([C@@H](C)CO)C[C@H]2C)cc1 | inactive
CCCN(C)C[C@H]1OCCCC[C@@H](C)Oc2ccc(NC(=O)c3ccccc3)cc2C(=O)N([C@H](C)CO)C[C@H]1C | inactive
C[C@@H]1CCCCO[C@H](CN(C)Cc2ccc(Cl)c(Cl)c2)[C@@H](C)CN([C@@H](C)CO)C(=O)c2cc(NS(=O)(=O)c3ccc(Cl)cc3)ccc2O1 | inactive
C[C@@H]1CN([C@H](C)CO)C(=O)c2c(c3ccccc3n2C)-c2ccccc2CO[C@H]1CN(C)C(=O)Nc1cccc(C(F)(F)F)c1 | inactive
C[C@@H]1CCCCO[C@H](CN(C)Cc2ccc(Cl)c(Cl)c2)[C@H](C)CN([C@@H](C)CO)C(=O)c2cc(NC(=O)Nc3ccc(F)cc3)ccc2O1 | inactive
C[C@H](CO)N1C[C@H](C)[C@H](CN(C)Cc2ccc(Cl)c(Cl)c2)Oc2c(NS(=O)(=O)c3ccc(Cl)cc3)cccc2C1=O | inactive
Cc1ccc(S(=O)(=O)Nc2ccc3c(c2)C(=O)N([C@H](C)CO)C[C@@H](C)[C@H](CN(C)S(=O)(=O)c2ccc(Cl)cc2)OCCCC[C@H](C)O3)cc1 | inactive
